CatB inh = human cathepsin B inhibitors, primary screen, biochemical, fluorogenic substrate; P07858; purified cathepsin B, fluorescence; inhibition, %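 (tested at 10 µM)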; 0.1% of 63,000 active; AID 453, 2006; in the data active = inhibition above about 21%;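 also: 0% = enzyme with no compound and 100% = no enzyme blank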
CatB mix inh = cathepsin B inhibitors from pooled compounds, primary screen, biochemical, compound mixtures, AMC fluorescence; P07858; Purified cathepsin B, AMC dipeptide fluorescence; inhibition, %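 (ten-compound pools at 5 µM per compound and 50 µM total)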; AID 488, 2006; 0.06% of 62,000 active; in the data active = inhibition above about 22%, passing the limit was not always enough; inconclusive = no clear call, values can overlap the other calls;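 also: 0% = enzyme without compound and 100% = no enzyme blank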
SK-BR-3 tox 24h = SK-BR-3 proliferation inhibitors, primary screen, cell-based, human, 24 h | viability, % at 10 µM | SK-BR-3 viability, CellTiter-Glo ATP luminescence; stronger effect = lower value | 0.47% of 41,000 active | AID 847, 2007;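 active = viability at or below the median of all test compounds minus 3 SD, in both replicates if run twice, cut at about 45% in these data; inconclusive = duplicate replicates that disagree with each other; inactive = viability above that cutoff in every replicate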;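 also: 100% = median untreated cell wells and 0% = median positive control drug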
CatL inh = inhibitors of human cathepsin L, biochemical | purified cathepsin L, fluorogenic substrate, fluorescence | AID 460, 2006 | inhibition, %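 (tested at 10 µM)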 | Procathepsin L (Homo sapiens), P07711 | 0.17% of 58,000 active; in the data active = inhibition above about 45%;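 also: 0% = enzyme with no compound and 100% = no enzyme blank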
Target sequence (P07711 114-288 limits assumed): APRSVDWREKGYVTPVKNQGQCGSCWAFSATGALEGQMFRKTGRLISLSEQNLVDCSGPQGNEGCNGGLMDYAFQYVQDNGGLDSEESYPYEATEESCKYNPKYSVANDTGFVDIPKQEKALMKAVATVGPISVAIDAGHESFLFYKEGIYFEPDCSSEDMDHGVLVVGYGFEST
Target sequence (P07711 292-333 limits assumed): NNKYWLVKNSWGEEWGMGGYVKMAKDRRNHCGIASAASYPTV
HER2 expr 66K = inhibitors of Her2 protein expression, primary screen, SKBR-3 cells, AlphaScreen, 66K library; AID 645, 2007; SKBR-3 HER2 protein level, 18-24 h; stronger effect = lower value; HER2 level % of control, % at 10 µM; 0.69% of 65,000 active;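 active = HER2 level under 5% of the carrier-only control; inconclusive = no clear call, values can overlap the other calls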;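 also: 100% = DMSO carrier and 0% = 500 nM PU-H71 HSP90 inhibitor; lower value means stronger loss of Her2 protein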
CatS inh = inhibitors of human cathepsin S, biochemical, compound mixtures. P25774. 0.06% of 62,000 active. recombinant cathepsin S, AMC dipeptide fluorescence, pooled mixtures. inhibition, %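 (tested at 5 µM per compound within 10-compound mixtures)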. AID 501, 2006; in the data active = inhibition above about 32%, passing the limit was not always enough; inconclusive = no clear call, values can overlap the other calls;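 also: 0% = enzyme without compound and 100% = blank without enzyme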
Target sequence (P25774 115-331 limits assumed): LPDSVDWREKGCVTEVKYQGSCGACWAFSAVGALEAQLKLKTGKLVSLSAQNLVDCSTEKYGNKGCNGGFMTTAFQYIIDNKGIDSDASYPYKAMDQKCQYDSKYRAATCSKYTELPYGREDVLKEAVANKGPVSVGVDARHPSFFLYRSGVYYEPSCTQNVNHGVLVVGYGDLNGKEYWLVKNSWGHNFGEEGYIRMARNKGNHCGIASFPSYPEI
Active calls of the source: *; ? = inconclusive; / = not tested or not shown. Rows were chosen to be rich in hits. Some 1.1% of all compounds tested hit in one or more screens of this group.

SMILES	CatB inh	CatB mix inh	SK-BR-3 tox 24h	CatL inh	HER2 expr 66K	CatS inh
CCOc1nc(C#N)nc(N2CCCCC2)n1	15	11	39*	59*	59	37*
Cc1c(-c2cccs2)[n+](=O)c2c(n1[O-])CCCC2	4	/	103	-2	-31*	/
COC(=O)c1ccccc1NC(=O)CN1CCC(NC(=O)c2ccc(C)cc2)CC1	1	3	/	8	94	2
CCOC(=O)C(NC(C)=O)(N1CCOCC1)C(F)(F)F (stereo unspecified)	2	0	85	9	97	-9
Cc1c(NC(=O)c2nn(C)c(=O)c3ccccc23)c(=O)n(-c2ccccc2)n1C	4	4	/	-1	96	2
COc1cc2[nH]c(=O)n(CCC(=O)N3CCN(c4cc(Cl)ccc4C)CC3)c(=O)c2cc1OC	-5	2	8.5*	0	-23*	5
Nc1cc(OC(=O)c2cccs2)nn1S(=O)(=O)c1ccc(F)cc1	56*	55*	65	-3	135	-2
CCn1c(C)cc(=S)c2ccccc21	7	-2	85	0	-19*	-3
CCOCCc1nnc(NC(=O)COC)s1	5	-2	77	5	/	10
COc1cc(Cn2c(-c3nonc3N)nc3ccccc32)ccc1C	50*	30	35*	23	34	3
O=C(NCCCn1ccnc1)c1cc(S(=O)(=O)N2CCOCC2)c(Cl)cc1Cl	3	6	93	/	-32*	0
Cc1ccc(C)c(N2C(=O)CN=C2Nc2ccccc2Cl)c1	-5	8	129	-4	112	3
CCOC(=O)N1CCN(C(=O)C(CC(C)C)NC(=O)C2CCCCC2)CC1 (stereo unspecified)	8	7	98	-6	76	-6
Cc1ccc2c(C)nc(NC3=NCN(Cc4ccccc4)CN3)nc2c1	1	0	91	-5	105	-14
C=CC(=C)CC(NC)c1ccccc1 (stereo unspecified)	3	-1	70	53*	73	-5
Cc1cccc(NC(=O)CCn2nc(C)cc2C)c1	2	-4	81	59*	83	1
CCC(=O)N1c2ccc(S(=O)(=O)CCC(=O)N3CCn4c3nc3ccccc34)cc2CC1C (stereo unspecified)	2	0	/	12	-15*	2
CN1C(=O)C2(c3ccccc31)N(C)CC(c1ccccn1)C21SC(=S)N(Cc2ccco2)C1=O (stereo unspecified)	2	2	68	-2	36	-2
O=C(CNC(=O)c1ccco1)OC(C(=O)c1ccccc1)c1ccccc1 (stereo unspecified)	18	?	/	78*	87	0
Cc1cc(C)nc(N2CCC(C(=O)NCc3cccc(C(F)(F)F)c3)CC2)n1	6	6	40*	-3	100	-9
CCOC(=O)CNC(=O)CSc1ncnc2c1cnn2-c1ccc(Cl)cc1	-4	-1	79	-8	88	6
COC(=O)c1sc(NC(=O)c2ccco2)nc1C	-4	3	/	1	91	-5
COc1ccccc1C(=O)N(Cc1nc(-c2ccc(Cl)cc2)no1)C(C)C	-4	1	/	-2	98	1
COc1ccc(-c2oc3ncnc(NCCCN4CCOCC4)c3c2-c2ccc(OC)cc2)cc1	0	4	67	6	-2.9*	-1
CCCCn1nnnc1NCc1cccc(OC)c1OC	-1	-11	92	3	82	-32
SMILES	CatB inh	CatB mix inh	SK-BR-3 tox 24h	CatL inh	HER2 expr 66K	CatS inh
O=c1cc(C(F)F)oc2c1ccc1ccccc12	-1	6	/	4	94	2
O=C(CCCCn1c(=O)c2ccccc2n(CC(=O)Nc2ccc(F)cc2)c1=O)NCc1ccco1	2	4	80	2	78	2
Cc1cc(-c2ccccc2)nc(=O)[nH]1	8	6	89	15	-18*	6
O=C(CCN1CCC(c2ccccc2)C1)c1cccs1 (stereo unspecified)	5	5	147	17	-45*	-4
Cc1cccc(NC(=O)CCN2C(=O)C3C4C=CC(C4)C3C2=O)n1 (stereo unspecified)	9	-2	94	13	91	-4
O=C(Oc1oc(-c2ccco2)nc1C=Nc1ccccc1)c1ccco1	22*	11	88	18	97	2
Cn1c(SC2=CS(=O)(=O)c3ccccc32)nc2ccccc21	1	3	108	12	-22*	12
C=CCSC1=N/C(=C\C=C\c2ccco2)C(=O)S1	/	/	/	/	2.1*	/
CCC(C)NC(=O)c1cnn2c1NC(c1ccc3c(c1)OCO3)CC2C(F)(F)F (stereo unspecified)	2	8	73	-5	-29*	12
O=C1CC(c2ccccc2)NC(=O)N1 (stereo unspecified)	3	2	106	8	109	-3
O=C(COc1ncnc2ccccc12)N1CCN(S(=O)(=O)c2ccc(Cl)cc2)CC1	3	6	/	12	70	13
COCC(C)n1c(C)cc(C(=O)COC(=O)c2c(NC(C)=O)sc(C)c2C)c1C (stereo unspecified)	-1	-2	/	/	-11*	11
COc1ccc(-n2c(=O)c3c4c(sc3n3cnnc23)CC(C)CC4)cc1 (stereo unspecified)	-3	9	78	48*	94	31
CCN1CCc2c(sc(N)c2C#N)C1	-5	-1	82	-19	63	-10
O=C(CCCCn1c(=O)[nH]c2ccsc2c1=O)NCc1cccnc1	0	25*	91	-1	82	2
CCn1c2ccccc2c2cc(N)ccc21	1	-8	112	-4	93	-5
O=C(COc1ccccc1)N1CCN(C(=O)Cc2ccccc2)CC1	-2	1	/	/	107	1
COc1ccc(OC)c(S(=O)(=O)Nc2ccc(O)c3ccccc23)c1	-1	-9	/	-1	1.2*	-6
O=C(Nc1c(C(=O)N2CCOCC2)cnn1-c1ccccc1)c1ccco1	-1	-1	82	7	95	-2
Cc1ccc(NC(=O)Cn2c(=O)n(CCCCC(=O)NCc3ccco3)c(=O)c3ccccc32)cc1	5	1	43*	2	41	-1
N=c1n(CCO)c2ccccc2n1CCOc1ccc(Cl)cc1Cl	-5	5	/	-4	2.4*	7
CCOC(=O)N1CCN(S(=O)(=O)c2ccc3c(c2)SCC(=O)N3)CC1	-3	3	/	-3	106	-7
CCCn1c(SCC(=O)Nc2sc(C)c(C)c2C(=O)OC)nc2c1c(=O)n(C)c(=O)n2C	-1	-4	90	0	110	0
